Measured values as given in PubChem BioAssay (Tox21).
Several values for one entry are separate records, joined by “and”; a condition that tells them apart may be missing. Identical values can stand only once. Results filed as inconclusive are left out. The source holds several records for some structures; these can differ, active in one and inactive in another. Activity calls are given as the source filed them. The call rests on the fitted dose curve; in most records, active means well fitted curve in the direction sought with a large enough effect in the repeat runs; inconclusive means weak or mixed curves; inactive means no such curve, though single readings can be large; an effect the other way counts as inactive or inconclusive.

Key:
[1] = qHTS RealTime-Glo MT Cell Viability Assay in HepG2 cells - 40 hour (AID 1224870); further: nearly all actives have a fitted effect of over 50% in size; further: potency means the concentration at half of the fitted maximal effect
Summary of the method: (§1)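 HepG2 cells mixed with RealTime-Glo MT reagents (NanoLuc plus cell-permeant prosubstrate) were seeded at 600 cells/well, incubated 5 h at 37 C/5% CO2, then pinned with compounds in DMSO; nonlytic luminescence tracked viability during 40 h treatment.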

[2] = A CellTox Green Cytotoxicity Assay to monitor cytotoxicity in HEK293 cells - 40 hour (AID 1224871); further: nearly all actives have a fitted effect of over 45% in size
Summary of the method: (§2)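 HEK293 cells premixed with CellTox Green dye were seeded at 600 cells/well and left 5 h at 37 C/5% CO2 before pin transfer of 23 nL compound in DMSO. Fluorescence from dye bound to dead-cell DNA was read during 40 h treatment.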

[3] = qHTS RealTime-Glo MT Cell Viability Assay in HEK293 cells - 16 hour (AID 1224872); further: top concentration of the series differs between compounds; nearly all actives have a fitted effect of over 50% in size
Summary of the method: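 Nonlytic real-time viability readout: viable cells convert prosubstrate to NanoLuc substrate, giving luminescence proportional to live cell number. HEK293, 600 cells/well, compound added after 5 h, continuous culture at 37 C.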

[4] = qHTS RealTime-Glo MT Cell Viability Assay in HepG2 cells - 8 hour (AID 1224873); further: nearly all actives have a fitted effect of over 55% in size
Summary of the method: as §1

[5] = qHTS RealTime-Glo MT Cell Viability Assay in HEK293 cells - 40 hour (AID 1224874); details: RealTime-Glo luminescence; max response: stronger effect = lower value; further: nearly all actives have a fitted effect of over 50% in size; further: potency means the concentration at half of the fitted maximal effect
Summary of the method: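 HEK293 cells mixed with RealTime-Glo reagents (NanoLuc plus cell-permeant prosubstrate) at 600 cells/well, preincubated 5 h at 37 C/5% CO2, then given 23 nL compound in DMSO. Nonlytic luminescence from viable cells was read at 0, 8, 16, 24, 32 and 40 h.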

[6] = A CellTox Green Cytotoxicity Assay to monitor cytotoxicity in HEK293 cells - 24 hour (AID 1224875); further: series mostly up to about 77 µM; nearly all actives have a fitted effect of over 45% in size
Summary of the method: as §2

[7] = A CellTox Green Cytotoxicity Assay to monitor cytotoxicity in HepG2 cells - 16 hour (AID 1224876); further: nearly all actives have a fitted effect of over 45% in size
Summary of the method: (§3)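 HepG2 cells were seeded together with the CellTox Green dye at 600 cells/well, left 5 h at 37 C/5% CO2, then given compounds in DMSO. Fluorescence from dye bound to dead-cell DNA was read repeatedly over 40 h of treatment at 37 C.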

[8] = qHTS RealTime-Glo MT Cell Viability Assay in HepG2 cells - 32 hour (AID 1224877); further: nearly all actives have a fitted effect of over 55% in size
Summary of the method: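 Luminescence read-out: viable HepG2 cells reduce a prosubstrate to a NanoLuc substrate, giving a signal proportional to live cell number. Reads taken at 0, 8, 16, 24, 32 and 40 h of compound exposure at 37 C.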

[9] = A CellTox Green Cytotoxicity Assay to monitor cytotoxicity in HepG2 cells - 24 hour (AID 1224878); further: nearly all actives have a fitted effect of over 45% in size
Summary of the method: as §3

[10] = A CellTox Green Cytotoxicity Assay to monitor cytotoxicity in HepG2 cells - 40 hour (AID 1224879); further: nearly all actives have a fitted effect of over 40% in size; further: potency means the concentration at half of the fitted maximal effect
Summary of the method: as §3
On the % scale 0 is the no-effect control and ±100 the full control effect.

C=CC(C)=O
inactive: Potency [1] | Potency [2] | Potency [3] | Potency [4] | max response [5] 4.78% | Potency [6] | Potency [7] | Potency [8] | Potency [9] | Potency [10]

COC1=CC(=O)O[C@@H](CCc2ccccc2)C1
inactive: Potency [1] | Potency [2] | Potency [3] | Potency [4] | max response [5] -25.1% | Potency [6] | Potency [7] | Potency [8] | Potency [9] | Potency [10]

CC(=O)CCC(C)=O
inactive: Potency [1] | Potency [2] | Potency [3] | Potency [4] | max response [5] 11.7% | Potency [6] | Potency [7] | Potency [8] | Potency [9] | Potency [10]

Cc1ccc2ccccc2c1
inactive: Potency [1] | Potency [2] | Potency [3] | Potency [4] | max response [5] 0.388% | Potency [6] | Potency [7] | Potency [8] | Potency [9] | Potency [10]

CCn1cc[n+](C)c1
inactive and 55.5 µM (active): Potency [10]
inactive: Potency [2] | Potency [3] | Potency [4] | max response [5] 0.829% [middle of 11 runs] | Potency [6] | Potency [7] | Potency [8] | Potency [9]
inactive and 44 µM (active): Potency [1]
active: Potency [5] 1560 nM

O=C(OC1CCCCC1)c1ccccc1C(=O)OC1CCCCC1
inactive: Potency [1] | Potency [2] | Potency [3] | Potency [4] | max response [5] -29.8% | Potency [6] | Potency [7] | Potency [8] | Potency [9] | Potency [10]

COCC(C)N(C(=O)CCl)c1c(C)csc1C (centres undefined)
inactive: Potency [1] | Potency [2] | Potency [3] | Potency [4] | max response [5] 17.2% | Potency [6] | Potency [7] | Potency [8] | Potency [9]

CC(C)(OO)c1ccccc1
inactive: Potency [1] | Potency [2] | Potency [3] | Potency [4] | max response [5] -0.0681% | Potency [6] | Potency [7] | Potency [8] | Potency [9] | Potency [10]

NNC(=O)c1cccnc1
inactive: Potency [1] | Potency [2] | Potency [3] | Potency [4] | max response [5] 12.4% | Potency [6] | Potency [7] | Potency [8] | Potency [9] | Potency [10]

Cl/C=C\Cl
inactive: Potency [1] | Potency [2] | Potency [3] | Potency [4] | max response [5] 0.558% | Potency [6] | Potency [7] | Potency [8] | Potency [9] | Potency [10]

C=CCOC(C)=O
inactive: Potency [1] | Potency [2] | Potency [3] | Potency [4] | max response [5] -6.55% | Potency [6] | Potency [7] | Potency [8] | Potency [9] | Potency [10]

C[C@]12CC[C@H]3[C@@H](CCC4=CC(=O)CC[C@@H]43)[C@@H]1CC[C@@H]2OC(=O)CCC1CCCCC1
inactive: Potency [1] | Potency [2] | Potency [3] | Potency [4] | max response [5] -18.6% | Potency [6] | Potency [7] | Potency [8] | Potency [9] | Potency [10]

O=S1OC[C@@H]2[C@H](CO1)[C@]1(Cl)C(Cl)=C(Cl)[C@@]2(Cl)C1(Cl)Cl (some centres undefined)
inactive: Potency [1]

O=C(CBr)c1ccccc1
inactive: Potency [1] | Potency [2] | Potency [3] | Potency [4] | max response [5] 3.94% | Potency [6] | Potency [7] | Potency [8] | Potency [9] | Potency [10]

Cn1cc[n+](C)c1 (tested in a mixture with another compound)
inactive: Potency [1] | Potency [2] | Potency [3] | Potency [4] | max response [5] 6.73% | Potency [6] | Potency [7] | Potency [8] | Potency [9] | Potency [10]

COc1nn(CSP(=S)(OC)OC)c(=O)s1
inactive: Potency [1] | Potency [2] | Potency [3] | Potency [4] | max response [5] -3.23% | Potency [6] | Potency [7] | Potency [8]

CO[C@@H]1[C@H](OC(=O)NC(=O)CCl)CC[C@]2(CO2)[C@H]1[C@@]1(C)O[C@@H]1CC=C(C)C
inactive: activity change, negative = cytotoxic [1] 0.252% [at 15.8 µM] | cytotoxicity increase [2] -0.615% [at 15.8 µM] | activity change, negative = cytotoxicity [3] 13.2% [at 15.8 µM] | viability change, negative = cytotoxic [4] -0.3% [at 15.8 µM] | max response [5] 1.55% | activity change [6] -10.2% [at 15.8 µM, stronger effect = higher value] | cytotoxicity increase [7] -3.75% [at 15.8 µM] | activity change, negative = cytotoxic [8] 1.26% [at 15.8 µM] | cytotoxicity [9] -1.01% [at 15.8 µM] | cytotoxicity increase [10] -2% [at 15.8 µM]

NC(=O)C(Cl)(Cl)Cl
inactive: Potency [1] | Potency [2] | Potency [3] | Potency [4] | max response [5] 16.8% | Potency [6] | Potency [7] | Potency [8] | Potency [9] | Potency [10]

ClCc1cccc(Cl)c1
inactive: Potency [1] | Potency [2] | Potency [3] | Potency [4] | max response [5] -0.225% | Potency [6] | Potency [7] | Potency [8] | Potency [9] | Potency [10]

CC(=O)C(C)(C)C
inactive: Potency [1] | Potency [2] | Potency [3] | Potency [4] | max response [5] 8.72% | Potency [6] | Potency [7] | Potency [8] | Potency [9] | Potency [10]

COC(=O)c1cncn1C(C)c1ccccc1 (centres undefined)
inactive: Potency [1] | Potency [2] | Potency [3] | Potency [4] | max response [5] 1.22% | Potency [6] | Potency [7] | Potency [8] | Potency [9] | Potency [10]

Cc1cc(=O)[nH]o1
inactive: Potency [1] | Potency [2] | Potency [3] | Potency [4] | max response [5] 2.1% | Potency [6] | Potency [7] | Potency [8] | Potency [9] | Potency [10]

CCC(Br)(CC)C(=O)NC(N)=O
inactive: Potency [1] | Potency [2] | Potency [3] | Potency [4] | max response [5] 5.12% | Potency [6] | Potency [7] | Potency [8] | Potency [9] | Potency [10]
